Results from the supplement of paper PMC6555819.

What was measured:
Test in all cases: PBM binding z-score (relative to random genomic background probes); higher = stronger binding; sequences stand for … in GC…GCGATTGACAGCGTAGAATGAAGG
[1] = tested on: PPARg:RXRa DBDmut IVT, anti-RXR (DBD mutation: RXRa K156A/R161A, NR concentration 270 nM, RXRa partner concentration 90 nM)
How it was run: (§1)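 Custom Agilent 4×180K protein-binding microarrays carried double-stranded probes. Their 34-nt variable regions held direct-repeat seeds, single-nucleotide variants, half-site ablations and random human genomic background sequences. Arrays were incubated 1 h with ligand-free nuclear receptor dimers in PBS pH 7.4, 2% milk, 0.02% Triton X-100, 1 mM DTT, 0.2 mg/mL BSA and 0.4 mg/ml salmon testes DNA. Antibodies against each partner (one per run) detected binding, and scanned fluorescence was regression-normalized. Binding z-scores use random background probes as reference.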

[2] = tested on: PPARg:RXRa IVT, anti-PPARg (NR concentration 270 nM, RXRa partner concentration 90 nM)
How it was run: as §1

[3] = tested on: PPARg DBDmut:RXRa IVT, anti-PPARg (DBD mutation: PPARg1 K132A/R137A, NR concentration 270 nM, RXRa partner concentration 90 nM)
How it was run: as §1

[4] = tested on: PPARg DBDmut IVT, anti-PPARg (DBD mutation: PPARg1 K132A/R137A, NR concentration 270 nM)
How it was run: as §1

[5] = tested on: PPARg homodimer (NR concentration 180 nM)
How it was run: as §1

[6] = tested on: PXR:RXRa (NR concentration 270 nM, RXRa partner concentration 90 nM)
How it was run: as §1

[7] = tested on: PXR homodimer (NR concentration 270 nM)
How it was run: as §1

[8] = tested on: RARa:RXR (NR concentration 270 nM, RXRa partner concentration 90 nM)
How it was run: as §1

[9] = tested on: RARa homodimer (NR concentration 270 nM)
How it was run: as §1

[10] = tested on: RARb:RXRa (NR concentration 270 nM, RXRa partner concentration 90 nM)
How it was run: as §1

[11] = tested on: RARb homodimer (NR concentration 270 nM)
How it was run: as §1

[12] = tested on: RARg:RXRa (NR concentration 270 nM, RXRa partner concentration 90 nM)
How it was run: as §1

[13] = tested on: RARg homodimer (NR concentration 270 nM)
How it was run: as §1

[14] = tested on: RXRa DBDmut IVT, anti-RXR (DBD mutation: RXRa K156A/R161A, NR concentration 90 nM)
How it was run: as §1

[15] = tested on: RXRa homodimer (NR concentration 180 nM)
How it was run: as §1

[16] = tested on: THRa:RXRa (NR concentration 90 nM, RXRa partner concentration 90 nM)
How it was run: as §1

[17] = tested on: THRa homodimer (NR concentration 90 nM)
How it was run: as §1

[18] = tested on: VDR homodimer (NR concentration 270 nM)
How it was run: as §1

Sequence	PBM binding z-score [1]	PBM binding z-score [2]	PBM binding z-score [3]	PBM binding z-score [4]	PBM binding z-score [5]	PBM binding z-score [6]	PBM binding z-score [7]	PBM binding z-score [8]	PBM binding z-score [9]	PBM binding z-score [10]	PBM binding z-score [11]	PBM binding z-score [12]	PBM binding z-score [13]	PBM binding z-score [14]	PBM binding z-score [15]	PBM binding z-score [16]	PBM binding z-score [17]	PBM binding z-score [18]
ATCTCTATGTAAGACTCAGTTCAGTGAAGAACGC	-0.194	-0.197	0.298	1.3	0.674	0.52	1.01	0.0686	0.753	0.0321	0.277	-0.035	0.0537	0.294	-0.183	0.172	0.339	1.16
GAAGACAGGTGAAACGCAGGTAACTCAGGGTGGC	0.674	1.15	0.0757	-0.907	-0.0582	-0.0972	-0.579	0.542	-0.418	0.745	0.467	0.851	0.0189	-0.671	0.66	1.49	-0.0479	-0.373
TCTCAGAGGACACGAAAGGTCAGAGCTCGACATC	1.77	1.57	-0.124	-0.022	3.62	4.28	0.423	4.62	1.56	4.44	4.95	5.29	6.24	1.46	4.47	3.77	0.917	0.991
CATACAGGGTCAGCTAGGCCAGAGCAGGGACGGC	0.983	2.45	0.782	0.361	1.29	2.04	0.078	2.84	0.253	4.15	3.07	4.3	4.47	1.32	4.21	3.18	0.613	0.954
ATATCTAGGTTAAGGGTCATTCAGGTTGGTTCGC	7.59	8.2	6.43	4.16	4.9	5.61	3.45	5.91	3.76	3.98	3.97	4.82	3.86	2.66	5.68	3.82	2.49	4.63
GCTCGGAGGACAAGGTCCGAGCTTTGTCCGTAGA	-0.364	-0.655	-1.03	-1.31	-1.07	-0.519	-1.19	-0.414	-1.77	0.839	0.2	-0.185	0.242	-0.26	-0.792	0.554	-0.414	-0.775
ATCTGTAGGTAAAAGTTCAGTGAATCCCGAGGAT	1.88	3.51	0.891	0.681	1.13	2.01	1.1	2.07	1	2.38	2.42	1.79	1.84	0.663	1.65	0.83	-0.173	1.36
ATATGTAGGTTAGCTGGGGTCATTCAAACTAGGC	7	6.34	2.93	1.75	3.19	6.37	4.83	5.84	1.69	3.18	4.02	4.22	3.15	2.15	5.57	5.16	3.52	5.71
GCTAGTTGGTCAGTAAAAGGTCACACAACGGTCG	0.826	2.77	0.539	0.321	3.81	5.2	1.19	6.17	2.05	4.43	5.29	5.75	5.52	0.797	5.56	3.76	1.74	1.75
CGTCAGAGTTCAACTAAGGTAACGTAAAGCACGC	0.228	1.32	0.422	0.416	2.24	5.76	6.21	4.1	1.3	4.73	3.58	5.39	6.02	4.87	5.49	5.18	1.68	4.58
ATCTATAGGTAAAAGTTCAGTGAATCCCGAGGAT	1.4	3.05	1.78	1.92	1.04	2.17	1.35	1.84	1.06	2.29	2.32	1.92	2.03	0.768	1.99	0.789	-0.138	1.46
TCTGCTAGGTCAACGATGGTCGGCTAATCTGCTA	4.31	4.05	0.027	-0.0502	0.168	1.22	-0.84	2.02	-1.21	3.97	3.13	3.75	5.24	0.92	2.64	2.7	0.478	-0.232
TCTCAAAGTTCAAAGGTAACGTAAGTATCCACAC	2.92	1.65	0.898	1.45	3.16	5.66	4.17	6.13	2.08	5.15	4.13	6.13	6.25	4.59	7.17	3.46	0.566	4.09
CCTACTGGGCCATCAGGTAATTGATATCAACGTT	4.07	4.05	-0.379	0.313	0.173	-0.337	-0.167	-0.328	-0.0481	0.0726	0.184	-0.0181	0.255	-0.203	-0.166	0.522	0.334	-0.212
TAGCCTAGTTCATGGGCCAGTATACCACGCGAAC	0.459	0.731	-0.299	-0.226	-0.229	0.408	0.205	0.216	-0.319	1.37	1.05	0.816	0.746	1.37	0.734	0.187	0.00574	1.42
GGAACGAGGGCAAAGTTGCTAGCATCTGTCGACG	3.98	3.83	0.283	0.105	0.354	0.708	-0.31	0.566	-1.12	2.38	1.09	1.27	1.73	2.63	1.07	0.852	-0.505	1.46

Sequence	PBM binding z-score [1]	PBM binding z-score [2]	PBM binding z-score [3]	PBM binding z-score [4]	PBM binding z-score [5]	PBM binding z-score [6]	PBM binding z-score [7]	PBM binding z-score [8]	PBM binding z-score [9]	PBM binding z-score [10]	PBM binding z-score [11]	PBM binding z-score [12]	PBM binding z-score [13]	PBM binding z-score [14]	PBM binding z-score [15]	PBM binding z-score [16]	PBM binding z-score [17]	PBM binding z-score [18]
ACTTGCAGGCCAAGGGTCACTCAAGATTAGTCCG	2.34	4.29	0.459	-0.141	1.94	3.22	0.0748	3.99	0.96	3.6	4.01	4.38	3.9	0.954	4.47	2.89	0.244	1.36
TCTTGTAGATCAATAGAGGTCAAGAAAGTGCGCT	1.9	2.9	1.22	0.341	1.79	5.53	1.38	4.29	0.852	3.26	4.21	3.92	3.84	0.858	4.46	4.17	0.941	2.12
CCGACTGGGGCAGGAAGGTTACCATACCATCCGG	1.39	2.05	-0.739	-1.79	0.462	-0.00877	-0.202	0.286	-0.388	0.913	1.15	0.592	0.687	-1.31	0.585	0.142	-0.486	-0.24
CAAACTAGGTCAAGTGGTCAAAGTCCGCTTCCCG	8.23	8.54	2.88	1.21	2.1	2.11	0.168	3	0.47	4.38	4.26	4.95	5.48	1.85	3.76	3.16	1.43	1.08
ACTAGCAGGCCAAGTGTCACTCAAGATTAGTCCG	1.36	1.14	-0.753	-0.466	-0.0608	-0.239	-0.525	0.0332	-0.483	0.887	0.681	0.433	0.865	0.117	0.215	0.0959	-0.248	-0.143
TCTCGGAGGACACGAAAGGACAGAGCTCGACATC	1.47	0.125	-0.295	-0.96	-0.288	-0.168	-0.334	0.0232	-0.282	2.03	1.82	1.33	2.48	0.518	0.152	2.23	0.669	-0.424
AGAATGAGGTTGAGATCAGGGAAACAGAATACAT	-0.749	-0.0669	0.897	0.0775	0.146	0.154	0.387	0.681	0.16	0.263	0.193	0.514	0.477	-0.1	0.612	1.35	-0.0652	0.0379
CCTCGGAGGACAACAAGAGGTCAGAGCTGCCAGA	-0.155	0.669	-1.24	-1.03	1.86	3.04	0.241	3.4	0.861	3.18	3.8	4.13	3.8	0.726	2.93	2.86	0.992	1.54
CCTCACGGGTCACTGACAGGTTATAGCATTTGGA	1.77	2.15	-0.537	-0.176	1.89	3.33	0.0959	3.98	0.868	3.85	3.33	5.64	4.5	1.81	4.65	2.77	0.669	1.02
ACAGACAGGTGAGTGAAGCTAACTCAGCTGGACG	0.196	0.291	-0.859	-1.17	-1.1	-0.701	-0.552	-0.839	-0.721	0.276	-0.638	-0.0417	0.288	-0.672	-0.0844	-0.381	-1.16	-1.08
AACTCTAGGTAAAGTTCAGTGAAAGATCGATAGA	2.44	2.21	0.224	0.266	0.953	1.71	1.53	1.14	0.544	2.73	2.3	1.97	2.32	1.44	1.19	0.938	-0.396	1.64
CAAACTAGGTCACAGATGTCAAAGTCCGTGCGTA	8.74	8.85	3.45	2.75	2.09	2.47	0.19	3.24	1.17	4.17	3.51	4.42	4.89	2.36	3.86	3.36	1.68	1.91
CCTAGCAGGCCAATCTGGGTCACTCATGGCTTGA	4.04	4.89	-0.176	-0.808	0.139	0.641	-0.181	0.915	-0.68	1.44	2.19	0.859	1.37	0.157	0.53	3.19	0.363	0.00452
AGAATGAGGTTAAGATCGGGGAAACAGAATACAT	3.24	2.85	1.19	0.972	1.09	0.98	0.624	1.93	0.617	1.95	0.944	2.19	1.53	1.28	2.25	2.54	0.927	0.542
CCTGCTGGGCCAAAGGTCATTGATTCCAATGCTC	1.56	4.42	-0.0348	0.037	3.9	5.43	1.15	6.18	0.602	4.63	4.53	5.82	4.91	1.48	6.37	3.2	0.638	2.24
